Data from PubChem BioAssay (NCI).
This is part of a sample that, as a whole, favours compounds with a hit. Of some 83,000 tested, about 20% had one in any assay.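 Results are percent growth after 48 hours of single-concentration exposure. 100 means growth as in untreated cells, lower positive values show inhibition; negative values down to -100 show cell death.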 Unmarked numbers belong to inactive results. The source made the active and inactive calls. The calls were made as follows: active = growth percent below 10; inactive = the rest.

Columns and labels:
Assay in all cases: NCI-60 one-dose screen, 48 h (100 = growth as untreated, 0 = no growth, -100 = all killed)
SK-MEL-2 melanoma = settings: 10 µM
EKVX NSCLC = settings: 10 µM unless noted
SN12C renal = settings: 10 µM unless noted
UO-31 renal = settings: 10 µM unless noted
TK-10 renal = settings: 10 µM unless noted
ACHN renal = settings: 10 µM unless noted
A498 renal = settings: 10 µM unless noted
CCRF-CEM leukemia = settings: 10 µM unless noted
MOLT-4 leukemia = settings: 10 µM unless noted
CAKI-1 renal = settings: 10 µM unless noted

Row | Compound | growth (SK-MEL-2 melanoma) | growth (EKVX NSCLC) [%] | growth (SN12C renal) [%] | growth (UO-31 renal) | growth (TK-10 renal) | growth (ACHN renal) | growth (A498 renal) | growth (CCRF-CEM leukemia) | growth (MOLT-4 leukemia) | growth (CAKI-1 renal) [%]
1 | CCN1CCN(c2cc(C)nc(N(CCCNc3ccnc4cc(Cl)ccc34)Cc3cccs3)n2)CC1 | -37.8% (active) | 42.3 | 39 | -76.1% (active) | -41% (active) | 7.79% (active) | -13.7% (active) | 1.95% (active) | 5.24% (active) | 
2 | Cc1ccc(-c2cc3c(SCC(=O)Nc4cc(C(F)(F)F)ccc4Cl)nccn3n2)cc1 | 85.4% |  | 73.6 | 30.4% | 91.3% | 40.4% | 71.3% | 20.3% | 5.39% (active) | 30.2
3 | COc1c(C(NC(=O)c2ccccc2)c2sccc2C)cc(Cl)c2cccnc12 (centres undefined) | 108% | 100 | 94.1 |  | 98.4% | 104% |  | 83.9% | 85.7% | 95.4
4 | N#CC1(C#N)C(c2cccs2)NC(c2cccs2)C1(C#N)C#N (centres undefined) | 102% |  | 105 | 71.4% | 114% | 102% | 116% | 100% | 95.3% | 
5 | CCCCCCCC(=O)SCC/C=C/[C@@H]1CC(=O)NCc2cccc(n2)C2=N[C@@](C)(CS2)C(=O)N[C@@H](C(C)C)C(=O)N1 | 18.1% | 51.3 | 55.7 |  | 12% | 59.6% |  | 44.9% | 17.5% | 82.3
6 | CCOC(=O)Sc1ncnc2nc[nH]c12 | 27.9% |  | 82.4 | 41% | 23.2% | 70% | 84% |  | 4.03% (active) | 
